Activity calls are given as the source filed them.
Assays:
[1] = tested on: PRMT1 (protein arginine N-methyltransferase 1); assay: PRMT1 binders on small-molecule microarrays, primary screen, biochemical, small-molecule microarray, 635 nm fluorescence (AID 1088); conditions: small-molecule microarray binding, higher = more signal;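 also: binding of Prmt1 protein to compounds spotted on small-molecule microarray slides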
[2] = yeast growth modulation, basal conditions, primary screen, YJM789 clinical isolate, OD600, 24 h (AID 1089);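 also: growth of clinical yeast isolate S. cerevisiae YJM 789 seeded 1000 cells per well; test concentration not given here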; conditions: S. cerevisiae YJM789 growth, higher = more signal, called active from +8 up or from −8 down
[3] = fission yeast growth modulation, primary screen, strain 972, OD600, 24 h, no modulator (AID 1090);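 also: basal condition with compound alone and no growth modifier present; test concentration not given here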; conditions: S. pombe 972 growth, higher = more signal, called active from +8 up or from −8 down
[4] = S. cerevisiae growth modulation with rapamycin, primary screen, strain BY4716, OD600, 96 h (AID 1091); conditions: higher = more signal, called active from +8 up or from −8 down; also: test concentration not given here
[5] = target: Torsin-1A-interacting protein 2 (Homo sapiens) (UniProt Q8NFQ8); assay: LULL1 binders on small-molecule microarray, primary screen, cell lysate, human LULL1 lysate, 635/667 nm fluorescence (AID 1092); conditions: hLULL1 lysate binding, 635 nm fluorescence, higher = more signal;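 also: probe is lysate of COS7 cells overexpressing human LULL1; score merges per-feature 667 nm fluorescence with signal-to-noise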
[6] = E. coli growth modulation, two-sided OD650, primary screen, E. coli filamentation project, strain DRC41, 24 h (AID 1093); conditions: OD650, 24 h, higher = more signal, called active from +8 up or from −8 down;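 also: MC1000 strain lacking acrAB efflux and sulA so SOS filamentation is blocked; test concentration not given here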
[7] = small-molecule microarray binders of probe aLefty2, primary screen, biochemical, biotinylated probe, 635/667 nm fluorescence (AID 1094); conditions: higher = more signal;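 also: score merges spot fluorescence near 667 nm with spot signal-to-noise ratio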
[8] = tested on: Noggin (protein binding on small-molecule microarray); assay: Noggin binders on small-molecule microarray, primary screen, biochemical, 635/667 nm fluorescence (AID 1095); conditions: 635 nm fluorescence, higher = more signal;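 also: score merges 667 nm feature fluorescence with signal to noise over triplicate slides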
[9] = target: Neurogenic locus notch homolog protein 3 (Homo sapiens) (UniProt Q9UM47); assay: NOTCH3 binders on small-molecule microarray, primary screen, biochemical, 635/667 nm fluorescence (AID 1096); conditions: NOTCH3 binding, 635 nm fluorescence, higher = more signal
[10] = small-molecule microarray binders of probe aEGFR, primary screen, biochemical, biotinylated probe, 635/667 nm fluorescence (AID 1097); conditions: higher = more signal;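 also: probe is a biotinylated anti-EGFR antibody binding compounds printed on slides; score combines fluorescence near 667 nm and signal to noise of each spot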
[11] = tested on: Plasmodium falciparum Sir2 (PF13_0152, Sir2A); assay: pfSir2 binders on small-molecule microarrays, primary screen, biochemical, small-molecule microarray, 635 nm fluorescence (AID 1098); conditions: small-molecule microarray binding, fluorescence 635 nm; higher = more signal;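 also: score merges spot fluorescence intensity with its signal-to-noise ratio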
[12] = small-molecule microarray binders of probe aDKK1, primary screen, biochemical, biotinylated probe, 635/667 nm fluorescence (AID 1099); conditions: higher = more signal;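 also: score merges 667nm spot fluorescence with signal to noise across triplicate slides; reference of the scale not given here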
[13] = small-molecule microarray binders of probe aCHRDL2, primary screen, biochemical, biotinylated probe, 635/667 nm fluorescence (AID 1100); conditions: higher = more signal
[14] = splicing luciferase reporter signal modulators, primary screen, spliceosome inhibition project, cell-based, HEK293, splice +/- reporter (AID 1101); conditions: luminescence, 24 h, higher = more signal, called active from +8 up or from −8 down;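 also: HEK293 cells carrying a splicing-competent luciferase reporter gene; test concentration not given here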
[15] = target: Fibroblast growth factor 10 (Homo sapiens) (UniProt O15520); assay: FGF10 binders on small-molecule microarrays, primary screen, biochemical, small-molecule microarray, 635 nm fluorescence (AID 1102); conditions: FGF10 binding, fluorescence 635 nm, higher = more signal
[16] = tested on: glycogen synthase kinase-3 (GSK3A per assay name; protocol says GSK3B); assay: GSK3 binders on small-molecule microarrays, primary screen, biochemical, small-molecule microarray, 635 nm fluorescence, GSK3A (AID 1103); conditions: small-molecule microarray binding, fluorescence 635 nm; higher = more signal; also: the record names both GSK3A and GSK3B
[17] = target: Epidermal growth factor receptor (Homo sapiens) (UniProt P00533); assay: EGFR binders on small-molecule microarrays, primary screen, biochemical, small-molecule microarray, 635 nm fluorescence (AID 1104); conditions: EGFR binding, higher = more signal;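 also: score merges 667 nm emission intensity with spot signal to noise over triplicate slides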
[18] = target: Follistatin-related protein 3 (Homo sapiens) (UniProt O95633); assay: FSTL3 binders on small-molecule microarrays, primary screen, biochemical, small-molecule microarray, 635 nm fluorescence (AID 1105); conditions: FSTL3 binding, higher = more signal;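 also: score merges emission near 667 nm and signal to noise per printed spot across three slides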
[19] = target: Dickkopf-related protein 1 (Homo sapiens) (UniProt O94907); assay: DKK1 binders on small-molecule microarrays, primary screen, biochemical, small-molecule microarray, 635 nm fluorescence scan (AID 1106); conditions: DKK1 binding, higher = more signal;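 also: score merges emission near 667 nm with signal to noise over three replicate slides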
[20] = tested on: Inhibin beta A chain (activin A); assay: INHBA (activin A) binders on microarrays, primary screen, biochemical, small-molecule microarray, 635 nm fluorescence scan (AID 1107); conditions: small-molecule microarray binding, higher = more signal;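 also: mouse activin A protein probed at 4.33 µg/mL on printed slides; score merges bound-protein fluorescence near 667 nm with spot signal-to-noise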

Chain of Fibroblast growth factor 10 (Homo sapiens) (O15520 whole entry, looked up): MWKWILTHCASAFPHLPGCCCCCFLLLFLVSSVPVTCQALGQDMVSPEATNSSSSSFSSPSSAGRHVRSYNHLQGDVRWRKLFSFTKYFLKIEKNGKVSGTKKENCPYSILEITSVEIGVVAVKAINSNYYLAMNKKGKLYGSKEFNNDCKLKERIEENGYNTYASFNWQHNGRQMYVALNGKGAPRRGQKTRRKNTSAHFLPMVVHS
Chain of Neurogenic locus notch homolog protein 3 (Homo sapiens) (Q9UM47 whole entry, looked up): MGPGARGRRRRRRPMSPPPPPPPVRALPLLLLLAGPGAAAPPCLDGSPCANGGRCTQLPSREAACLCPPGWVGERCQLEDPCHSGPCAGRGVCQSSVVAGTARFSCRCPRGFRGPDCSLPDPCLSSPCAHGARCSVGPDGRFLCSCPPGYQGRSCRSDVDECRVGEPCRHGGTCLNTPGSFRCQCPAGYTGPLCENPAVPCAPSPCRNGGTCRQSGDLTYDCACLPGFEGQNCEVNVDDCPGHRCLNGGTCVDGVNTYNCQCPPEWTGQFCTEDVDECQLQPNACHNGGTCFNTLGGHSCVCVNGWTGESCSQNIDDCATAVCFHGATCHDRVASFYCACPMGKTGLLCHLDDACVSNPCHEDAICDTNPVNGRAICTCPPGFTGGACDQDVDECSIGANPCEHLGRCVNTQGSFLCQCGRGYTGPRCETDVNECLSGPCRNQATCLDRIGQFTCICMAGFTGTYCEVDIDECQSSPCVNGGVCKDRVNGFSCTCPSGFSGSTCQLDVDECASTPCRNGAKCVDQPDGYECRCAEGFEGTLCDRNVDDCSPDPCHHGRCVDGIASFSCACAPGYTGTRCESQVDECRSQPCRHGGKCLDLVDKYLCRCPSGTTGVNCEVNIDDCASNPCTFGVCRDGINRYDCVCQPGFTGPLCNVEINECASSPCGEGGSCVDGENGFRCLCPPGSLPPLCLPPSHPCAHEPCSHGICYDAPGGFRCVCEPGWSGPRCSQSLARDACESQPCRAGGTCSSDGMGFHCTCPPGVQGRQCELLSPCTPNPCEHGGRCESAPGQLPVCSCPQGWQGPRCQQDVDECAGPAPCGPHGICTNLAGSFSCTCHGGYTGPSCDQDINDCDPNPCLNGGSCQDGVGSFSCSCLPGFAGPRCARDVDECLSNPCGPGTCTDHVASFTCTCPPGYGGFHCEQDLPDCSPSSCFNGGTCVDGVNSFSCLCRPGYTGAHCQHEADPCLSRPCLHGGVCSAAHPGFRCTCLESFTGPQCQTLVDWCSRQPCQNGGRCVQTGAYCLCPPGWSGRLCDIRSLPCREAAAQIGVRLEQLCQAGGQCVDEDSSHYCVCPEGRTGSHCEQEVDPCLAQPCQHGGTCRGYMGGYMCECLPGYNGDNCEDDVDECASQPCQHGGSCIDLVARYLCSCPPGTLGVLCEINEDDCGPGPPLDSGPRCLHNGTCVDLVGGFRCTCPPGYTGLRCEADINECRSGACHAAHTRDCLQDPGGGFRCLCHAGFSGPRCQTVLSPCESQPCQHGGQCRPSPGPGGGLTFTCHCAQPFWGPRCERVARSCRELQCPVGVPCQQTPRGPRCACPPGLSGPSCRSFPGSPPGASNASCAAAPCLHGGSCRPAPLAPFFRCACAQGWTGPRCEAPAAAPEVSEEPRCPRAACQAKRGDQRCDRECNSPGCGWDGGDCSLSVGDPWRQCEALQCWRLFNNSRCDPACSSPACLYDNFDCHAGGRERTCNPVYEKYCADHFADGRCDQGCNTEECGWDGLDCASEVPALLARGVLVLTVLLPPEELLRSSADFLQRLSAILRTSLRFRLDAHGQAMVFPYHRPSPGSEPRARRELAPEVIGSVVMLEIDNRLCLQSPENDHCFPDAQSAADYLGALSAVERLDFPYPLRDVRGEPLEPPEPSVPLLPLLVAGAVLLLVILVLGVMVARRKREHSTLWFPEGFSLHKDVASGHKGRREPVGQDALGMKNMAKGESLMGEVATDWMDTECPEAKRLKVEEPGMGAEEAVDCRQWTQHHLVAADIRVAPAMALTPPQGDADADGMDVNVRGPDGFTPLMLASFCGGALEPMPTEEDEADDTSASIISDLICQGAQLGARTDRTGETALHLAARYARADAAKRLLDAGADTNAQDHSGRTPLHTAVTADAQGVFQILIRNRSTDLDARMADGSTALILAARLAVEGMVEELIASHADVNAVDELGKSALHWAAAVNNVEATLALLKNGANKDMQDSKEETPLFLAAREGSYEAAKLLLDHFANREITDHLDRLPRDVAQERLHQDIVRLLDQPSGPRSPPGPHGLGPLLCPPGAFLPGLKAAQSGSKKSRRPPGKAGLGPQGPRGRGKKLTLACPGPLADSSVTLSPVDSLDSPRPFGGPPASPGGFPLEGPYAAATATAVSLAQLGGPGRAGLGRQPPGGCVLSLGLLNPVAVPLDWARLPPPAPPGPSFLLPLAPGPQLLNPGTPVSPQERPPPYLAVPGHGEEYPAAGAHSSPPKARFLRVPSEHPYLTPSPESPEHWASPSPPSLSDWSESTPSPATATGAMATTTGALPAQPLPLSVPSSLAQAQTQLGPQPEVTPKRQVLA
Chain of Follistatin-related protein 3 (Homo sapiens) (O95633 whole entry, looked up): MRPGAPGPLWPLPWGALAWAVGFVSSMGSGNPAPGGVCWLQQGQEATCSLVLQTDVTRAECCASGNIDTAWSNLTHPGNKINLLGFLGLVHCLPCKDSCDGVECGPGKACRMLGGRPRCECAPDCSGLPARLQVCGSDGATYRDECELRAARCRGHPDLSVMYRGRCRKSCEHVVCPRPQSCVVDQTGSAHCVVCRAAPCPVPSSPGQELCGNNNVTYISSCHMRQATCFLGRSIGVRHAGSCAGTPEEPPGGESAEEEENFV
Chain of Dickkopf-related protein 1 (Homo sapiens) (O94907 whole entry, looked up): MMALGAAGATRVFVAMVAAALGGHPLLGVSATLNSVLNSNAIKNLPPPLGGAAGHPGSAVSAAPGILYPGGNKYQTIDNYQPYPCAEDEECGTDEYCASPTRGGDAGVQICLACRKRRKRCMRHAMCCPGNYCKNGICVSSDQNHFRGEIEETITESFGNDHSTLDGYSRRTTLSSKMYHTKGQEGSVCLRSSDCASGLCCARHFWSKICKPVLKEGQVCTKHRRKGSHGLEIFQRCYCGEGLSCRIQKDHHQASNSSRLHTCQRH
Chain of Torsin-1A-interacting protein 2 (Homo sapiens) (Q8NFQ8 whole entry, looked up): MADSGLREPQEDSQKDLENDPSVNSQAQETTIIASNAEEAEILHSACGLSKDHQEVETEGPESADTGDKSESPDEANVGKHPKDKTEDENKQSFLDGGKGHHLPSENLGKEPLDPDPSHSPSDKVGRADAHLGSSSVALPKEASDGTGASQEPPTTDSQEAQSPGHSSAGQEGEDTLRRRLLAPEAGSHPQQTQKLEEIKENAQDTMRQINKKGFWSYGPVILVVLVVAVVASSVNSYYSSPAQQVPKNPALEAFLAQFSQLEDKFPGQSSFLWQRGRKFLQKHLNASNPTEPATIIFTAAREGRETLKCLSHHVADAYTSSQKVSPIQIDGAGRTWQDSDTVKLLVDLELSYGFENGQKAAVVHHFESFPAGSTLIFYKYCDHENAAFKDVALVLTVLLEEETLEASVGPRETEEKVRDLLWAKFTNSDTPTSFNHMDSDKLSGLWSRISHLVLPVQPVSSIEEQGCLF
Chain of Epidermal growth factor receptor (Homo sapiens) (P00533 whole entry, looked up): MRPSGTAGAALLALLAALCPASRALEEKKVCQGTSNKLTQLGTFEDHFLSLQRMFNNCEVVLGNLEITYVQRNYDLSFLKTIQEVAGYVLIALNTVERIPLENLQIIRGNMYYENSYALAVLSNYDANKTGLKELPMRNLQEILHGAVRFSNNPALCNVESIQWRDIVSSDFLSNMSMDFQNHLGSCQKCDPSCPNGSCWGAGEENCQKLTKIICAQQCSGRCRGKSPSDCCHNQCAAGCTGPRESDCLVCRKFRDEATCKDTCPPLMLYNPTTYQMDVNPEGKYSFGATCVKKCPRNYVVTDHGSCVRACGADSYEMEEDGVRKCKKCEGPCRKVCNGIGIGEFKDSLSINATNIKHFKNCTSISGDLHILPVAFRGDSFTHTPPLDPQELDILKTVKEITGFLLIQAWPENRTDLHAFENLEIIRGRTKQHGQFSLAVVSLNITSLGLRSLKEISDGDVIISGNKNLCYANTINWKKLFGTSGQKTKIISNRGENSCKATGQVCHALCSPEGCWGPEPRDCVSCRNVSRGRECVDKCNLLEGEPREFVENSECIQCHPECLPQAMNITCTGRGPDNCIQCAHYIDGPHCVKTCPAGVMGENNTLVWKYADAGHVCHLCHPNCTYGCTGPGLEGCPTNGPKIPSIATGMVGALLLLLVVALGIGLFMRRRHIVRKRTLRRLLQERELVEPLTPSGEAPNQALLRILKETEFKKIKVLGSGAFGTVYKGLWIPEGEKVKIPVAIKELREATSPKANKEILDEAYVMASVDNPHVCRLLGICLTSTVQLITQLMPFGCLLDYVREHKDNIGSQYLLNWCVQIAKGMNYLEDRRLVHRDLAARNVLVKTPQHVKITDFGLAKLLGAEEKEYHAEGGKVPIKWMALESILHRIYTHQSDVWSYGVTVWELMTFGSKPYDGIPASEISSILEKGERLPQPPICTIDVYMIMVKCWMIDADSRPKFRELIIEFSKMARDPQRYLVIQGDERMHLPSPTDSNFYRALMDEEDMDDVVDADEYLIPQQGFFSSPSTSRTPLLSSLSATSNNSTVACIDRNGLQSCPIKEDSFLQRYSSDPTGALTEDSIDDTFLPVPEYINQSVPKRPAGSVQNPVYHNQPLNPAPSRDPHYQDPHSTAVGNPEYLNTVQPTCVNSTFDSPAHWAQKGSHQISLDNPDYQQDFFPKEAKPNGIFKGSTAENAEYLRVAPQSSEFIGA

| Structure (SMILES) | composite z-score [1] | z-score [2] | z-score [3] | z-score [4] | composite z-score [5] | z-score [6] | composite z-score [7] | composite z-score [8] | composite z-score [9] | composite z-score [10] | composite z-score [11] | composite z-score [12] | composite z-score [13] | z-score [14] | composite z-score [15] | composite z-score [16] | composite z-score [17] | composite z-score [18] | composite z-score [19] | composite z-score [20] |
| --- | --- | --- | --- | --- | --- | --- | --- | --- | --- | --- | --- | --- | --- | --- | --- | --- | --- | --- | --- | --- |
| COc1ccc([Si](C)(C)[C@H]2[C@H](CC(=O)N3Cc4ccccc4C[C@H]3CO)O[C@@]3(C(=O)N(Cc4cccc(N5CCOC5=O)c4)c4ccccc43)[C@@H]2C)cc1 | 1.34 | -0.541 (inactive) | 0.319 (inactive) | 0.18 (inactive) | 0.662 | 1.4 (inactive) | 0.0939 | 1.22 | 0.932 | -0.0169 | 1.1 | -0.158 | 0.0765 | -1.07 (inactive) | 0.701 | 0.461 | 1.13 | 1.24 | 1 | 0.923 |
| CCC#CCN(Cc1ccccc1Br)[C@H](/C=C/c1ccccc1)[C@@H](O)Cc1ccccc1 | -0.394 | 0.629 (inactive) | 0.266 (inactive) | 1.12 (inactive) | 1.22 | 0.567 (inactive) | 0.136 | -1.78 | -1.11 | -0.458 | 0.193 | 0.0099 | 1.28 | -1.89 (inactive) | -0.89 | -0.688 | -1.53 | -1.81 | -1.6 | 1.05 |
| C=CCN(C(=O)C1N(c2ccc(CCO)cc2)C(=O)C2C(C(=O)O)C3C=CC21O3)C(C)(C)C (stereo not given) | -1.91 | -0.696 (inactive) | -1.89 (inactive) | -0.569 (inactive) | 1.94 | 2.89 (inactive) | -0.014 | -3.2 | -1.92 | -0.356 | 1.86 | -0.214 | 1.24 | -1.32 (inactive) | -1.86 | -0.723 | -3.08 | -2.73 | -4.35 | -1.06 |
| CC(C)[Si]1(C(C)C)OCc2cc(C3CC3)nc(-c3ccccc3)c21 | 0.168 | -0.604 (inactive) | -3.7 (inactive) | -1.39 (inactive) | -0.431 | 2.13 (inactive) | -0.142 | -0.246 | -0.802 | -0.216 | 0.0305 | -0.294 | 0.525 | -2.27 (inactive) | -0.395 | -1.24 | -0.385 | -0.708 | -0.342 | 1.21 |
| CC(C)C[C@@H]1NC(=O)[C@H](CC(C)C)NC(=O)[C@@]23C(=O)N[C@@H](Cc4ccccc4)C2[C@H](C)[C@@]2(C)O[C@H]2C3/C=C/CC/C=C/CNC1=O (stereo not given in full) | 1.54 | -0.833 (inactive) | -2.66 (inactive) | -1.74 (inactive) | 2.01 | 0.194 (inactive) | -0.26 | 0.413 | 1.08 | -0.0697 | 1.05 | -0.233 | -0.406 | -0.218 (inactive) | 0.707 | 0.516 | 0.543 | 0.998 | 1.19 | 1.38 |
| O=C1O[C@@H](c2ccccc2)[C@@H](c2ccccc2)N2[C@@H](c3ccc(O)cc3)[C@]3(C(=O)Nc4ccccc43)[C@@H](C(=O)N3CCN(c4ncccn4)CC3)[C@H]12 | 1.29 | 0.2 (inactive) | -1.95 (inactive) | 1.98 (inactive) | 2.71 | 3.16 (inactive) | -0.12 | -0.534 | 0.079 | -0.179 | 1.13 | 0.413 | 0.535 | -0.547 (inactive) | -0.0898 | 0.202 | -0.366 | 0.0146 | -0.21 | -0.437 |
| CCOC(=O)C[C@H]1[C@H](OC(=O)Cc2ccc3c(c2)OCO3)[C@@H](NC(=O)CC(C)C)c2cc(OCCCO)ccc2N1C(=O)c1ccccc1 | 0.53 | -0.211 (inactive) | -1.36 (inactive) | -0.66 (inactive) | 0.836 | 1.6 (inactive) | -0.0127 | 0.542 | 0.417 | 0.0253 | 0.899 | -0.095 | -0.533 | -1.6 (inactive) | 0.723 | 0.263 | 0.369 | 0.321 | 0.451 | 0.643 |
| O=C1c2ccccc2[C@@]2(Cc3ccccc3N(CC(F)(F)F)C2=O)[C@H](c2ccc(CO)cc2)N1C1CCCCC1 | 0.778 | 0.315 (inactive) | -0.958 (inactive) | -1.99 (inactive) | 1.08 | 0.825 (inactive) | 0.0598 | 1.05 | 0.601 | 0.0376 | 0.208 | 0.117 | 0.0803 | -0.189 (inactive) | 0.982 | 0.88 | 0.229 | 0.95 | 1.02 | 0.801 |
| C[C@@H]1NC(=O)[C@H](Cc2ccccc2)NC(=O)[C@@]23C(=O)N[C@@H](Cc4ccccc4)C2[C@H](C)[C@@]2(C)O[C@H]2C3/C=C/C/C=C\CNC1=O (stereo not given in full) | -0.747 | 0.723 (inactive) | 0.0909 (inactive) | 0.937 (inactive) | -1.73 | -1.38 (inactive) | -0.174 | 0.0939 | -0.769 | -0.171 | 1.04 | -0.277 | -0.533 | -0.212 (inactive) | -0.356 | -1.48 | -0.202 | -0.0037 | 0.515 | 0.944 |
| CC1CC/C=C\[C@H]2OC34C=CCN(Cn5nnc6ccccc65)C(=O)[C@H]3N(C(C)CO)C(=O)[C@@H]4C2C(=O)O1 (stereo not given in full) | -0.151 | 0.799 (inactive) | 0.0528 (inactive) | 0.272 (inactive) | 2.22 | -0.224 (inactive) | -0.144 | -0.537 | -0.118 | -0.19 | 1.26 | -0.0466 | 0.201 | 0.825 (inactive) | 0.0056 | -0.837 | -0.848 | -0.814 | -0.936 | 0.494 |

— PubChem BioAssay
